Active and inactive are the calls of the source. How the calls were made is not given here.
molecular target: Protein kinase 7 (PK7), Plasmodium falciparum 3D7 (PF3D7_0213400) (UniProt Q7YTF7); test: inhibition of Plasmodium PK7 catalytic activity – biochemical, TCAMS antimalarial set, Kinase-Glo luminescence (AID 1159587); details: recombinant PfPK7, Kinase-Glo ATP depletion luminescence
Sequence (Q7YTF7 1-343): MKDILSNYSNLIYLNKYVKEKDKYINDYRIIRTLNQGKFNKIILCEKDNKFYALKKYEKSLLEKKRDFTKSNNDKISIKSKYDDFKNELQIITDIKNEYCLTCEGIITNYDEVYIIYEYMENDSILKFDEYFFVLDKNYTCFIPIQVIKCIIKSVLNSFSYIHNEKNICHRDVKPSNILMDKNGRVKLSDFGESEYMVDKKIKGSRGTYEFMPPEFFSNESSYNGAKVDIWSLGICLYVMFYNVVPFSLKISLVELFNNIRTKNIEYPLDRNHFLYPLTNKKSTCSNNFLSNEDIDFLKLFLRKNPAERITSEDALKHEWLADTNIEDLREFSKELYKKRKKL

outcome, inactive:
COc1ccc(Cc2cnc(N)nc2N)cc1OCCCOc1ccccc1
CCOC(=O)c1c(-c2ccccc2)c(C(=O)OCC)n2ccccc12
Cc1cc(=O)c(-c2ccc(S(=O)(=O)c3ccc(Cl)cc3)cc2)c(C)[nH]1
Cc1[nH]c(C)c(-c2ccc(Oc3ccc(Cl)cc3)c(Cl)c2)c(=O)c1Br
COc1ccc2c(CNCCCCCCNCc3c(OC)ccc4cc(OC)ccc34)c(OC)ccc2c1
Cc1cc2c3c(N)nc(N)nc3ccc2n1C
COc1ccc(Cc2cnc3nc(N)nc(N)c3c2C)cc1OC
Nc1nc(N)c2c(Oc3ccc(Cl)c(Cl)c3)cccc2n1
CCCCCCCN(Cc1ccc(OC(C)(C)C(=O)OCC)cc1)C(=O)Cc1ccc(F)cc1F
Oc1c(CNC2CCCCC2)cc(Cl)c2ccccc12
COc1ccc2c(c1CNCCCCCCNCc1c(OC)ccc3c1CCCC3)CCCC2
COc1cc(Cc2cnc(N)nc2N)cc(OCCCCCCC(=O)O)c1OC
CCCCNCCOc1ccc(-c2nc(-c3ccccc3)c(-c3ccccc3)[nH]2)cc1
Nc1nc(N)c2c(Sc3ccc(F)cc3)cccc2n1
Cc1[nH]c(C)c(-c2ccc(Oc3ccc(F)cc3)cc2)c(=O)c1Br
Cc1[nH]c(C)c(-c2ccc(-c3ccc(F)cc3)cc2)c(=O)c1Cl
Cc1[nH]c(C)c(-c2ccc(Oc3cccc(OC(F)(F)F)c3)cc2)c(=O)c1Cl
CC1CN=C(c2ccc(NC(=O)Nc3ccc(C4=NCC(C)N4)cc3)cc2)N1 (centres undefined)
CCCCC#Cc1cnc2nc(N)[nH]c(=O)c2n1
COc1cc(Cc2cnc(N)nc2N)cc(OCCCS(=O)(=O)O)c1OC
CCCOc1ccc(CNCCCCCCNCc2ccc(OCCC)c3ccccc23)c2ccccc12
NC(N)=NC(=O)Nc1ccc(Cl)c(C(F)(F)F)c1
CCOC(=O)c1nc2ccc(SC3CCCCC3)cn2c1Br
CC(C)C(=O)Nc1c(F)cc(F)cc1CCc1ccc(O)cc1
CC(CN=C(N)c1cccc(C(N)=NCC(C)Oc2cccc(C3CCCCC3)c2)n1)Oc1cccc(C2CCCCC2)c1 (centres undefined)
CCNC(=NCc1ccccc1)NCCCCCCNC(=NCc1ccccc1)NCC
COc1ccc(OC)c(CC2c3ccc(Br)c(O)c3CCN2C)c1 (centres undefined)
CCc1ccc(Cc2cnc3nc(N)nc(N)c3c2C)cc1CC
COc1cc2c(cc1OC)C(C)(C)CN1Cc3c(c(CO)c(OC)c(OC)c3OC)CC21 (centres undefined)
Cc1c(Cc2ccc(C(C)C)cc2)cnc2nc(N)nc(N)c12
COc1ccc2c(OC)cccc2c1CNCCCCCCNCc1c(OC)ccc2c(OC)cccc12
CCCc1cc(Cc2cnc(N)nc2N)cc2c1OC(C)(C)C2
CCOc1cc(Cc2cnc(N)nc2N)ccc1OC
CCC1=C(C[C@H]2NCCc3cc(OC)c(OC)cc32)C[C@H]2c3cc(OC)c(OC)cc3CCN2C1
CCOc1cc2ncnc(Nc3ccc(OCc4ccccc4OC)c(OC)c3)c2cc1OCC
Cc1[nH]c(C)c(-c2ccc(Oc3ccc(Cl)cc3)cc2)c(=O)c1C
CN(Cc1cnc2nc(N)nc(N)c2n1)c1ccc(C(=O)N[C@H](CCC(=O)OC(C)(C)C)C(=O)N[C@@H](CCC(=O)OC(C)(C)C)C(=O)OC(C)(C)C)cc1
CCCCNCc1ccc(OCc2cccc(COc3ccc(CNCCCC)cc3I)c2)c(I)c1
CC(C)(C)c1ccc(-c2nnc(N)nc2N)cc1
